Assay results as given in PubChem BioAssay AID1159580 (chemical genetic matrix, 2015).
Where “and” joins values, the source holds several entries; their conditions need not be identical. Identical values can stand only once. About 2,000 (36%) of roughly 5,500 compounds were called active. Not shown: some 18% with an inconclusive outcome. Rule as the data show it: active = normalized growth mostly below about 0.91 (no sharp cut-off); inconclusive = no clear call, values can overlap the other calls; inactive = mostly above about 0.92. The list shows a part of the results.

Experiment: chemical genetic growth profiling, strain panel (AID 1159580);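 also: tested at 20 µM; growth read once vehicle control cultures reached saturation at 30 °C; 1 = growth at the plate median or of vehicle wells; lower values mean less growth of the strain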
Conditions: S. cerevisiae deletion strains, growth OD

Measured: normalized growth

NCCc1cnc[nH]1
inactive: locus YAL021C, strain ccr4, hits give low values 1.01 | locus YAL026C, strain drs2, hits give low values 1.01 | locus YAL030W, strain snc1, hits give low values 1.01 | locus YAL040C, strain CLN3, hits give low values 0.978 | locus YBL061C, strain skt5, hits give low values 1.02 | locus YBR009C, strain hhf1, hits give low values 1 | locus YBR021W, strain FUR4, hits give low values 1 | locus YBR023C, strain chs3, hits give low values 1.02 | locus YBR171W, strain sec66, hits give low values 1.03 | locus YBR229C, strain ROT2, hits give low values 1.01 | locus YBR231C, strain swc5, hits give low values 0.976 | locus YBR279W, strain paf1, hits give low values 1.02 | locus YCL011C, strain gbp2, hits give low values 1.03 | locus YCL016C, strain dcc1, hits give low values 1.01 | locus YCL029C, strain bik1, hits give low values 1.01 | locus YCL061C, strain MRC1, hits give low values 1.02 | locus YCL069W, strain vba3, hits give low values 1.01 | locus YCR088W, strain abp1, hits give low values 1.01 | locus YDL005C, strain med2, hits give low values 1.02 | locus YDL035C, strain GPR1, hits give low values 0.988 | locus YDL040C, strain nat1, hits give low values 1.02 | locus YDL074C, strain BRE1, hits give low values 1 | locus YDL101C, strain DUN1, hits give low values 1.01 | locus YDL185W, strain tfp1, hits give low values 1.02 | locus YDL192W, strain arf1, hits give low values 1.03 | locus YDR001C, strain nth1, hits give low values 1.01 | locus YDR069C, strain doa4, hits give low values 0.993 | locus YDR101C, strain arx1, hits give low values 0.997 | locus YDR137W, strain rgp1, hits give low values 1.03 | locus YDR159W, strain sac3, hits give low values 0.995 | locus YDR162C, strain NBP2, hits give low values 0.998 | locus YDR195W, strain ref2 0.994 | locus YDR297W, strain sur2, hits give low values 1.04 | locus YDR318W, strain mcm21, hits give low values 1.02 | locus YDR334W, strain swr1, hits give low values 1.02 | locus YDR335W, strain msn5, hits give low values 1.02 | locus YDR363W, strain ESC2, hits give low values 0.998 | locus YDR388W, hits give low values 1.01 | locus YDR392W, strain spt3, hits give low values 1 | locus YDR502C, strain sam2, hits give low values 1.01 | locus YEL003W, strain gim4, hits give low values 1.03 | locus YEL037C, strain rad23, hits give low values 1.02 | locus YEL061C, strain CIN8 (second series), hits give low values 1.02 | locus YEL061C, strain CIN8, hits give low values 0.995 | locus YER002W, strain NOP16, hits give low values 0.994 | locus YER015W, strain faa2, hits give low values 1.01 | locus YER016W, strain bim1, hits give low values 1 | locus YER110C, hits give low values 1.02 | locus YER111C, strain swi4, hits give low values 1.02 | locus YER155C, strain BEM2 (second series), hits give low values 1.03 | locus YER155C, strain BEM2, hits give low values 1.01 | locus YER167W, strain BCK2, hits give low values 0.989 | locus YFR010W, strain ubp6, hits give low values 1.01 | locus YGL078C, strain dbp3, hits give low values 1.02 | locus YGL086W, strain mad1, hits give low values 1 | locus YGL167C, strain pmr1, hits give low values 1.01 | locus YGL173C, strain kem1, hits give low values 1 | locus YGL227W, strain vid30, hits give low values 1.01 | locus YGL240W, strain doc1, hits give low values 1.01 | locus YGL248W, strain PDE1, hits give low values 1.01 | locus YGL253W, strain hxk2, hits give low values 1.01 | locus YGR078C, strain PAC10, hits give low values 1 and 0.997 | locus YGR135W, strain pre9, hits give low values 1.02 | locus YGR252W, strain gcn5, hits give low values 1.04 | locus YHR013C, strain ard1, hits give low values 1.06 | locus YHR027C, strain rpn1, hits give low values 1.01 | locus YHR030C, strain SLT2, hits give low values 0.985 and 1 | locus YHR079C, strain IRE1 (second series), hits give low values 1.01 | locus YHR079C, strain IRE1, hits give low values 1.03 | locus YHR094C, strain hxt1, hits give low values 1.01 | locus YHR129C, strain ARP1, hits give low values 1.01 | locus YHR142W, strain chs7, hits give low values 1.01 | locus YHR200W, strain rpn10, hits give low values 1.02 | locus YIL066C, strain RNR3, hits give low values 1.01 | locus YIL073C, strain SPO22, hits give low values 1.03 | locus YIL125W, strain kgd1, hits give low values 1.02 | locus YIR030C, strain dcg1, hits give low values 1.01 | locus YJL092W, strain hpr5, hits give low values 1.02 | locus YJL095W, strain BCK1 (second series), hits give low values 1.02 | locus YJL095W, strain BCK1, hits give low values 1.01 and 0.999 | locus YJL115W, strain asf1, hits give low values 1.02 | locus YJL129C, strain trk1, hits give low values 1.03 | locus YJL134W, strain LCB3, hits give low values 0.995 | locus YJL154C, strain vps35, hits give low values 1.03 | locus YJL164C, strain tpk1, hits give low values 1.02 | locus YJL166W, strain qcr8, hits give low values 1.03 | locus YJL168C, strain set2, hits give low values 1.01 | locus YJL187C, strain SWE1 (second series), hits give low values 1 | locus YJL187C, strain SWE1, hits give low values 1.01 | locus YJR043C, strain POL32, hits give low values 1
